The campaign covered roughly 340,000 compounds. About 3,300 (0.97%) were called active. Roughly 9% stayed inconclusive and do not appear here. Calls come from the whole dose curve; as a rule, active = well fitted inhibition curve with a large enough effect; inconclusive = small, poorly fitted or top-dose-only effect, or effect the other way; inactive = flat fitted curve, though single readings scatter. Some of the results follow.
Assay: qHTS Assay for Modulators of miRNAs and/or Inhibitors of miR-21; note: nearly all actives have a fitted effect of over 55% in size
Conditions: HeLa miR-21-FLuc reporter, luciferase luminescence, 48 h; actives lower the signal
Excerpt: MLSCN Grant: 1 R21 NS059478-01 Assay Provider: Qihong Huang, The Wistar Institute NCGC Assay Overview: MicroRNAs (miRNAs) are endogenously encoded small (~20-25 nucleotides), nonprotein-coding RNAs that are involved in post-transcriptional repression of target messenger RNAs (mRNAs) (Le and Hannon, 2004). Estimated to be involved in the regulation of 30% of all protein-coding mRNAs (Filipowicz et al., 2008), miRNAs play a significant role in many biological processes including cellular differentiation and tissue development (Ghildiyal and Zamore, 2009).
NCGC Assay Protocol Summary: Reagents: HeLa cells stably expressing firefly luciferase (FLuc) under the control of a CMV promoter (upstream) and a miR-21 binding sequence directly downstream of the gene. These cells endogenously express miR-21. Control compounds used were compound C3 (provided by collaborator), N6-phenyladenosine (MP Biomedicals, 0215379625), and DMSO. Assay Summary: 6uL of HeLa miR-21-FLuc cells in assay buffer (DMEM, Invitrogen #21063-029; 10% FBS, HyClone #SH30071.03) were dispensed at 2000cells/well (3.3 x 10^5 cells/mL) into Greiner solid-white TC-treated 1536-well plates using a Multidrop Combi (Thermo Fisher Scientific). Plates were incubated for one hour at 37 degree Celsius, 95% humidity, 5% CO2. These assay plates were then treated with 23nL of compound or DMSO using a Kalypsys pin tool, which allows for delivery of a 24-point titration of each compound to the assay plate, with a final compound concentration ranging from approximately 40uM to 5pM. Assay plates were then incubated for 48 hours. After incubation, plates were allowed to come to RT for one hour prior to delivery of 3uL of 3X luciferase detection reagent. After a 15 minute incubation to allow for cell lysis, luciferase activity was measured using a ViewLux CCD imager (PerkinElmer), with an average exposure time of 2-12 seconds. Keywords: NIH Roadmap, MLPCN, MLSMR, qHTS, miR-21, microRNA, firefly luciferase, FLuc.
Potency is the fitted concentration of half-maximal effect.

Potency, active:
Cc1c(Cl)cccc1NC(=O)c1noc2c1CCCC2 7.36 µM, Cc1nn(-c2ccc(F)cc2)c(Cl)c1/C=N/NC(=O)c1cccs1 2.93 µM, O=C(CCCC(=O)c1ccc(F)cc1)c1ccc(F)cc1 3.29 µM, COc1cc(/C=N/N(C)c2ccccc2)ccc1O 2.61 µM, Oc1ccccc1CNc1cccc2cccnc12 18.5 µM, Fc1ccc(-c2nc(-c3cnccn3)no2)c(Cl)c1 0.464 µM, CC(=O)Nc1ccc(N=Nc2ccccc2)cc1 1.65 µM, Cc1cc(N2CCOCC2)n2ncc(-c3ccccc3Cl)c2n1 1.65 µM, Cc1ccc2oc(-c3ccc(C)c(NC(=S)NC(=O)c4cccs4)c3)nc2c1 0.521 µM, Cn1cccc1C(=O)N/N=C/c1c(Cl)cccc1Cl 2.07 µM, O=C(NC1CCCC1)c1cc(-c2ccc(F)cc2)on1 1.85 µM, CCOC(=O)c1c(N)sc(-c2ccccc2)c1C 11.7 µM, Cc1cc(NC(=O)CCC2CCCCC2)no1 16.5 µM, Cc1ccc(NC(=O)COc2ccc(Br)cc2C)cc1 9.27 µM, COc1ccc(-n2cnc3cc(N)ccc32)cc1 14.7 µM, Cc1cc(C(=O)N(C)C)sc1-c1ccccc1 5.21 µM, O=C(Nc1ccc2oc(-c3ccccc3)nc2c1)c1ccccc1F 1.31 µM, CN(C)c1ccc(/C=N\Nc2ccccn2)cc1 0.521 µM, O=c1cc(-c2ccc3c(c2)OCCO3)oc2ccc(Cl)cc12 0.185 µM, CCc1ccccc1NC(=O)CSc1nc(C)c(C(=O)Nc2ccccc2)c(-c2ccc(Cl)cc2)c1C#N 23.3 µM, Clc1ccc(Cc2nnc(-c3cccs3)o2)cc1 18.5 µM, O=C(Cc1noc2ccccc12)Nc1ccc(Cl)cc1 14.7 µM, COc1ccc(-c2cc(C)nc3c(-c4ccccc4)cnn23)cc1 0.233 µM, Cc1ccc(NC(=O)NC(=O)N(C2CCCCC2)S(=O)(=O)c2ccccc2)cc1 16.5 µM, CCCC(=O)Nc1ccc2c(c1)Cc1ccccc1-2 1.85 µM, Cc1nc(N)sc1-c1csc(Nc2ncccn2)n1 2.93 µM, Cc1c(C(=O)N2C[C@@H](C)O[C@@H](C)C2)oc2c(F)cccc12 13.1 µM, CCCCC(=O)Nc1ccc2c(c1)oc1ccccc12 2.33 µM, Nc1nc2c(-c3ccc(Br)cc3)nnn2c2ccccc12 0.261 µM, c1ccc(-c2onc3cc4c(cc23)OCCO4)cc1 2.07 µM, Cc1ccnc(Nc2nc(-c3ccc(O)c(O)c3)cs2)c1 4.65 µM, Clc1ccc(Cc2nnc(-c3ccccc3Br)o2)cc1 16.5 µM, COc1ccc(NC(=O)c2cc3ccccc3o/c2=N\NS(=O)(=O)c2ccc(C)cc2)cc1 3.29 µM, Cc1ccc(Nc2nc(-c3ccncc3)cs2)cc1 0.656 µM, Cc1ccc(NC(=O)Cc2noc3ccccc23)cc1 7.36 µM, Cc1cccc(Nc2nc(-c3ccc(O)c(O)c3)cs2)n1 8.26 µM, Cc1nc2c(-c3ccc(F)cc3)cnn2c(N)c1-c1ccc(F)cc1 0.414 µM, Cc1ccc(Cn2nnc3c(=O)[nH]c(C4CCCN(S(=O)(=O)c5ccccc5)C4)nc32)cc1 (stereo not drawn) 18.5 µM, COc1cc(NC(=O)c2ccccc2Cl)ccc1NC(=O)c1ccco1 2.93 µM, CCNC(=O)CCCOc1ccc(Cl)cc1Cl 16.5 µM, Fc1ccc(/C=N/Nc2ccccn2)cc1 8.26 µM, O=C(Nc1nc2ccsc2c(=O)s1)c1ccc(F)cc1 0.414 µM, COc1cccc(C(=O)NCCn2ccc3ccccc32)c1 5.21 µM, O=C(NCc1ccco1)c1cc(-c2cccs2)on1 5.85 µM, O=C(CSc1ccccc1)Nc1ccc2c(c1)OCO2 13.1 µM, CC(C)c1nnc(NC(=O)COc2ccccc2[N+](=O)[O-])s1 9.27 µM, CC(=O)c1ccc(OCc2cc(C(=O)N3CCOCC3)no2)cc1 18.5 µM, Cn1nnc(NC(=O)c2ccc3ccccc3c2)n1 14.7 µM, COc1ccc2nc(SCC(=O)C(C)(C)C)[nH]c2c1 6.56 µM, O=C(O)c1ccc(N/N=C/c2ccc(-c3cccc(Cl)c3)o2)cc1 0.927 µM, Cn1c(CCCOc2ccc(Cl)cc2Cl)n[nH]c1=S 13.1 µM, Cc1cc(N)n2ncc(-c3cccc(Br)c3)c2n1 3.29 µM, COc1cccc(/C(C)=N/N=C(\C)c2cccc(OC)c2)c1 4.14 µM, Cc1cc(C)n2nc(SCC3COc4ccccc4O3)nc2n1 (stereo not drawn) 16.5 µM, CCC(C)c1ccc(OCc2ccc(C(=O)OC)o2)cc1 (stereo not drawn) 4.65 µM, CCN(CC)C(=O)CCCOc1ccc(Cl)cc1Cl 14.7 µM, COc1ccc(C(=O)NCCc2c[nH]c3ccccc23)cc1 3.29 µM, C/C(=N\N=C(/N)c1nonc1N)c1ccc2c(c1)OCO2 0.521 µM, C=C(C)C1Cc2cc3ccc(=O)oc3cc2O1 (stereo not drawn) 16.5 µM, C=CCn1c(SCC(N)=O)nc2scc(-c3ccc(C)o3)c2c1=O 5.85 µM, O=C(/C=C\Nc1ccc2c(c1)OCO2)c1ccc(Cl)s1 0.464 µM, Cc1ccc(SCC(=O)Nc2ccc3c(c2)OCCO3)cc1 1.65 µM, Clc1ccc(-c2cnc(Oc3ccccc3)nc2)cc1 2.07 µM, COc1ccc(N/C=C\C(=O)c2ccc3c(c2)OCO3)cc1OC 14.7 µM, Cc1ccsc1/C=N\NC(=O)c1cc(C(C)(C)C)[nH]n1 4.14 µM, CCc1ccc2oc(-c3cc(N)cc(C)c3O)nc2c1 2.93 µM, Cc1ccc(SCc2cc(=O)n3ccsc3n2)c(C)c1 9.27 µM, Cc1cccc(NC(=S)NNC(=O)c2csc(C(C)C)c2)c1 3.69 µM, Clc1ccccc1SCc1nc2ccccc2[nH]1 7.36 µM, Cc1cccc2nc(CSc3nc4ccccc4o3)cn12 18.5 µM, O=C(NC1CCCC1)c1cc(-c2cccc(Cl)c2)on1 4.65 µM, NC(=O)Nc1ccccc1C(=O)NCCc1ccccc1 5.85 µM, O=C(COc1ccccc1[N+](=O)[O-])Nc1cccnc1 8.26 µM, Cc1nc2ccccc2c(=O)n1/N=C/c1ccccc1Cl 6.56 µM, Cc1ccccc1-c1nnc(SCC(=O)N(C)C2CCCCC2)o1 14.7 µM, CCc1ccc(-n2nnc(-c3nc(-c4ccccc4)no3)c2C)cc1 1.17 µM, O=C(Nc1ccc2c(c1)CCC2)c1cccc(F)c1 4.14 µM, Cc1ccc(C(=O)Nc2cc3c(cc2Cl)OCCCO3)cc1 1.31 µM, C/C(CC(=O)Nc1cc(C)cc(C)c1)=N\NC(=O)c1ccccn1 4.65 µM, COc1cc(N2Cc3ccccc3C2)ccc1C=O 5.21 µM, COc1ccc2oc(C(=O)NC3CCCCC3)c(C)c2c1 2.93 µM, COc1cccc2cc(CC(=O)c3ccc(C)cc3C)c(=O)oc12 11.7 µM, Cc1ccc(N2C(=O)c3ccccc3NC2(C(=O)O)c2ccccc2)cc1Cl (stereo not drawn) 2.93 µM, Cc1cc(C)cc(C(=O)NC(=S)Nc2ccc3c(c2)OCCO3)c1 7.36 µM, O=C(COc1ccccc1[N+](=O)[O-])Nc1ccc2c(c1)OCO2 3.29 µM, O=c1oc2cc(O)ccc2cc1-c1nnc(Nc2ccccc2F)s1 0.369 µM, COc1ccc2nc(SCC(C)=O)c(C#N)cc2c1 0.165 µM, CCCCC(=O)Nc1sc2c(c1C(N)=O)CCC2 11.7 µM, COc1cc(Cl)cc(/C=C/c2ccc3ccccc3n2)c1OC(C)=O 0.414 µM, COc1ccccc1N1CCN(/N=C/c2cccc(Cl)c2)CC1 6.56 µM, COc1ccccc1NC(=O)c1csc2c1CCC(C)C2 (stereo not drawn) 5.85 µM, O=C(Nc1ccccc1)c1ccc(-c2ccccc2Cl)o1 3.69 µM, CCOc1ccc(NC(=O)c2cccs2)c([N+](=O)[O-])c1 0.826 µM, CC(C)n1c(/C=C/c2ccccc2)nc2ccccc21 6.56 µM, O=c1/c(=C\c2ccc(F)cc2)sc2n1CCCN=2 1.85 µM, COc1ccc(Nc2nc(N)nc(CSc3nnc(C)s3)n2)cc1 18.5 µM, O=C(O)c1ccc(N/N=C/c2cc3ccccc3nc2Cl)cc1 3.29 µM, O=C(Cn1nnc(-c2ccc3c(c2)OCO3)n1)Nc1ccccc1C(=O)O 14.7 µM, Cc1cccnc1NC(=S)NC(=O)/C=C/c1ccco1 9.27 µM, Cc1cccc(NC(=O)/C(C#N)=C/c2ccco2)c1 4.14 µM, Clc1ccc(-c2cn3nc4c(nc3n2)CCCC4)cc1 0.117 µM, C/C(=N/Nc1ccccc1C(=O)O)c1cccs1 14.7 µM, NNC(=O)c1cccc(COc2ccc3c(c2)CCC3)c1 0.185 µM, C=CCN1N=C(/C=C/c2ccc(OC)cc2)CCC1=O 14.7 µM, Cc1ccc2oc(-c3cccc(NC(=S)NC(=O)c4cccs4)c3)nc2c1 4.14 µM, Cc1ccc(-c2nc3ccccn3c2Nc2ccc3c(c2)OCCO3)s1 1.85 µM, Cc1cc(C)n2cc(COc3ccc4ccccc4c3)nc2n1 1.17 µM, COc1ccc2c(c1)Cc1sc(NC(C)=O)nc1-2 0.631 µM

— PubChem BioAssay AID2289 (National Center for Advancing Translational Sciences (NCATS), 2010)
